Laboratory results: PubChem BioAssay AID1850 (Southern Research Specialized Biocontainment Screening …, 2009)
Screen size: about 310,000 compounds; about 1,000 (0.32%) were called active. Not all results are given here. Entries with a potency or affinity are not part of this list. Unmarked numbers belong to inactive results. No rule for the calls is given here.

Assay: PhoP regulon inhibitors, Salmonella typhi PhoP promoter GFP reporter, confirmatory (AID 1850);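 also: 0% = induced wells with vehicle and 100% = uninduced wells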
Conditions: fluorescence, 4 h, at 50 µM, active compounds read high

| Structure (SMILES) | inhibition |
| --- | --- |
| COc1cc(/C=N/NC(=O)c2ccncc2)ccc1Oc1ccc([N+](=O)[O-])cn1 | 4.23% |
| O=c1c2ccccc2n(CC(O)CN2CCCCC2)c2ccccc12 (stereo not given) | -2.95% |
| COc1ccc(OCC(O)CNCc2ccco2)cc1 (stereo not given) | 0.683% |
| OC(CNCc1ccco1)Cn1c2ccccc2c2ccccc21 (stereo not given) | 1.11% |
| OC(CN1CCCCC1)Cn1c2ccccc2c2ccccc21 (stereo not given) | -5.86% |
| CC1(C)CC(OC(=O)c2ccco2)CC(C)(C)N1O | -11.8% |
| CCn1nc(C(=O)OCC(=O)N(CC(C)C)c2c(N)n(Cc3ccccc3)c(=O)[nH]c2=O)c2ccccc2c1=O | -10.1% |
| Cc1csc(NC(=O)CSc2nnc3c4ccccc4nc(C(C)(C)C)n23)n1 | -6.02% |
| CN(C)/C=C/c1onc(-c2c(F)cccc2Cl)c1C#N | -0.05% |
| COc1ccc(-n2c(-c3ccc(Br)cc3)c[n+]3c2CCc2ccccc2-3)cc1 | 13.6% |
| Brc1ccc(-c2cn3c(n2)CCc2ccc4cccnc4c2-3)cc1 | 1.82% |
| COc1ccc(-c2nc(CS(=O)(=O)CC(=O)Nc3cccc(C(C)=O)c3)c(C)o2)cc1 | -8.19% |
| CC(=O)c1ccc(O)c(CSc2nncn2C)c1 | -0.79% |
| COC(=O)C1=C(C)N(Cc2ccccc2)C(=NCc2ccccc2)N[C@H]1c1cccc(F)c1 | -0.78% |
| COC(=O)C1=C(C)N(Cc2ccccc2)C(=NCc2ccc(OC)cc2)N[C@H]1c1cccc(F)c1 | 10.3% |
| CCCNC(=O)c1cc(-c2ccccc2)c(N2CCCCC2)s1 | 9.44% |
| CCCCc1ccc(NC(=O)CSc2nc(=O)n(CCN(C)C)c3c2CCC3)cc1 | 11.9% |
| Cc1cccc(NC(=O)c2cc(S(=O)(=O)N(C)c3ccc(F)cc3)ccc2Cl)n1 | 8.42% |
| Oc1ccccc1Nc1ccccn1 | -1.96% |
| c1ccc(Nc2ccccn2)nc1 | -2.23% |
| Cc1ccc(S(=O)(=O)N2CCC(C(=O)O)CC2)cc1 | -0.71% |
| CCOCCCn1c(=S)[nH]c2cc(C(=O)NCCc3ccc(OC)c(OC)c3)ccc2c1=O | 3.11% |
| CCCC(CCC)C(=O)Nc1ccc2c(c1)N(C(=O)CN1CCN(C)CC1)c1ccccc1CC2 | 5.91% |
| Cc1ccc(NC(=O)c2ccccc2)cc1 | -5.33% |
| C/C(=C\C(=O)c1ccccc1)Nc1ccc(O)cc1 | -9.8% |

| Structure (SMILES) | inhibition |
| --- | --- |
| COC(=O)/C(=C\C(=O)c1ccccc1)Nc1ccc(OC)cc1 | -7.68% |
| Cc1ccc(NC(=O)NNC(=O)c2ccccc2)cc1 | 1.31% |
| O=C(NCc1ccc(Cl)cc1)N1CCc2ccccc2C1 | 2.15% |
| COc1ccc2c(c1)CC/C(=C\c1ccc(C)o1)C2=O | -3.7% |
| CC1Cc2ccccc2N1Cc1nc2scc(-c3cccs3)c2c(=O)[nH]1 (stereo not given) | 0.2% |
| O=C(OCC(=O)N1CCOCC1)c1ccccc1O | 5.57% |
| CC1CC(C)CN(C(=O)COC(=O)c2ccc[nH]c2=O)C1 (stereo not given) | -8.36% |
| CCCC(=O)N1CCN(c2nc3ccccc3s2)CC1 | -3.88% |
| Cc1ccc2c(Cl)cc(Cl)c(OCC(=O)NC(C)(C)C)c2n1 | -16.9% |
| Cc1ccc2c(Cl)cc(Cl)c(OCC(=O)N(C(C)C)C(C)C)c2n1 | -1.43% |
| COc1cccc(C(=O)NC2CCCc3ccccc32)c1OC (stereo not given) | -9.26% |
| CS(=O)(=O)N(CCc1ccccc1)CC(=O)N1CCN(c2ccccc2)CC1 | -4.94% |
| COc1ccc(CCNC(=O)COC(=O)C23CC4CC(CC(C4)C2)C3)cc1 | -12.8% |
| CCc1ccccc1NC(=S)N1CCCCCC1 | -5.25% |
| O=C(Cn1cncn1)N/N=C/c1cccc2ccccc12 | -7.61% |
| O=C(Cn1cncn1)N/N=C/c1ccccc1Cl | -13.1% |
| Cc1cc([N+](=O)[O-])nn1CC(=O)N/N=C/c1ccccc1Br | 13.2% |
| Cc1cc([N+](=O)[O-])nn1CC(=O)N/N=C/c1ccc(O)cc1O | 18.8% |
| O=C(NCC1CCCO1)c1cccc(Oc2ccccc2)c1 (stereo not given) | -8.15% |
| O=C(O)c1cccc(N/N=C/c2cc(Br)cc(Br)c2O)c1 | -6.95% |
| Oc1c(Br)cc(Br)cc1C=Nc1cccnc1 | 7.09% |
| Brc1cccc(C=Nc2cccc3ncccc23)c1 | -0.83% |
| CN(C)c1ccc(C(=O)N/N=C/c2cc(Br)cc(Br)c2O)cc1 | -1.06% |
| O=C(O)c1ccccc1N/N=C/c1cc(Br)cc(Br)c1O | 5.52% |
| Cc1cccc(N=Cc2cc(Br)cc(Cl)c2O)c1 | 10.7% |
